Among the data in PubChem BioAssay (NCI) are growth inhibition values, retold here.

The panel holds about 79,000 compounds, 15% with a hit somewhere; the sample as a whole holds those more often. Values without a mark were called inactive. Activity calls are given as the source filed them. Rule as the data show it: active = growth inhibition above about 70%; inactive = the rest.

The nature of the first test: NCI Yeast Anticancer Drug Screen. Data for the rad14 strain (AID 159).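 Also: 0% = growth of vehicle-treated control cultures.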 The conditions noted are these: S. cerevisiae rad14 strain growth inhibition; at 33.0 µM; hits give high values. An outline of the steps:
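Test compounds were applied to a repair-deficient yeast strain. Its growth was then compared with that of cultures given vehicle alone, and inhibition was expressed relative to those controls.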
With `CNC(=O)OCc1c(COC(=O)NC)c(C)n(-c2ccc(Cl)c(Cl)c2)c1C`, the growth inhibition is 98% (active).

With `COc1ccc2nc(N/N=C/c3sccc3C)cc(C)c2c1`, the growth inhibition was 97% (active).

In the case of `O=C(O)/C=C\C(=O)NNc1ccc(Br)cc1`, the growth inhibition was 99% (active).

With `S=c1[nH]nc(Cc2ccccc2)c(=S)[nH]1`, the growth inhibition is 94% (active).

Regarding `COc1ccc2nc3cccc([N+](=O)[O-])c3c(NCCCO)c2c1`, the growth inhibition is 99% (active).

In the case of `CCN(CC)CCSc1c2ccccc2nc2cc(NCC(=O)Nc3ccccc3-c3ccccc3NC(=O)CNc3ccc4c(SCCN(CC)CC)c5ccccc5nc4c3)ccc12`, the growth inhibition was 74% (active).

With `Cc1ccc(N(C=O)c2c([N+](=O)[O-])cc([N+](=O)[O-])c3c2=[N+]([O-])CN=3)cc1`, the growth inhibition is 94% (active).

For `COc1ccc(C(=O)OCCc2ccccc2)cc1`, the growth inhibition was 3%.

Regarding `COc1ccc(C(=O)NCCN(C)C)c2nc3ccccc3cc12`, the growth inhibition is 10%.

In the case of `NCC(O)CSCc1ccc(Cl)cc1` (configuration not stated), the growth inhibition was 7%.

Consider `CN(C)/N=N/c1nc[nH]c1C(N)=O`, for which the growth inhibition was -1%.

As to `COc1ccc(/C(=N/O)c2ccccc2C2=Nc3ccccc3C(NCc3ccccc3)O2)cc1C` (configuration not stated), the growth inhibition is 21%.

For the compound `CCCC(=O)OC(OC(=O)CCC)c1ccc([N+](=O)[O-])o1`, the growth inhibition is 7%.

`O=C(/C(=C/c1ccccc1)CBr)c1ccccc1`: the growth inhibition is 93% (active).

On to `Cc1cccc(N2CCN(C(=O)/C(=C/c3ccccc3)NC(=O)c3ccccc3)CC2)c1`, for which the growth inhibition is 28%.

As for `c1cc(Nc2ccc3c(c2)OCO3)c2cc(C3CCCCC3)ccc2n1`, the growth inhibition is 15%.

For `Cc1ccc2nc(N/N=C/c3ccc(C)s3)cc(C)c2c1`, the growth inhibition was 99% (active).

`COc1cc(NCCCCCNC(C)C)c2ncccc2c1Cl`: the growth inhibition is 24%.

On to `COc1ccc2cc(CN3CCC(C4CCN(Cc5ccc6cc(OC)ccc6c5)CC4)CC3)ccc2c1`, for which the growth inhibition is 9%.

Take `CC(=O)O/N=C/c1c2ccccc2cc2ccccc12`: the growth inhibition was 23%.

On to `CC[C@@]1(OC(=O)CN(C)C)C(=O)OCc2c1cc1n(c2=O)Cc2cc3ccccc3nc2-1`, for which the growth inhibition is 87% (active).

Consider `CC1(C)CC(=O)C(C(CC(c2ccccc2)c2cc3c(cc2O)OCO3)C2=C(O)CC(C)(C)CC2=O)=C(O)C1` (configuration not stated), for which the growth inhibition was 68%.

Take `CCCCCCC(CCl)c1sc(-c2csc(CCNC(=O)OC(C)(C)C)n2)nc1C(=O)OC` (configuration not stated): the growth inhibition is 23%.

As to `CCOC(=O)C1=C(C)NC(C)=C(C(=O)OCC)C1c1cccc([N+](=O)[O-])c1`, the growth inhibition is 25%.

Regarding `Cc1ccc2c(/C=C/c3ccc(N(C)C)cc3)ccnc2c1C`, the growth inhibition was -6%.

Take `O=C1C(Br)=CC(Br)(Br)C=C1Br`: the growth inhibition was 95% (active).

Still in this test, the particulars now being: S. cerevisiae rad14 strain growth inhibition; at 100.0 µM; hits give high values.
Take `CNC(=O)OCc1c(COC(=O)NC)c(C)n(-c2ccc(Cl)c(Cl)c2)c1C`: the growth inhibition is 98% (active).

For `COc1ccc2nc(N/N=C/c3sccc3C)cc(C)c2c1`, the growth inhibition was 90% (active).

In the case of `O=C(O)/C=C\C(=O)NNc1ccc(Br)cc1`, the growth inhibition was 99% (active).

On to `S=c1[nH]nc(Cc2ccccc2)c(=S)[nH]1`, for which the growth inhibition was 97% (active).

In the case of `COc1ccc2nc3cccc([N+](=O)[O-])c3c(NCCCO)c2c1`, the growth inhibition was 95% (active).

On to `CCN(CC)CCSc1c2ccccc2nc2cc(NCC(=O)Nc3ccccc3-c3ccccc3NC(=O)CNc3ccc4c(SCCN(CC)CC)c5ccccc5nc4c3)ccc12`, for which the growth inhibition is 96% (active).

With `Cc1ccc(N(C=O)c2c([N+](=O)[O-])cc([N+](=O)[O-])c3c2=[N+]([O-])CN=3)cc1`, the growth inhibition was 97% (active).

For the compound `COc1ccc(C(=O)OCCc2ccccc2)cc1`, the growth inhibition is 4%.

As to `COc1ccc(C(=O)NCCN(C)C)c2nc3ccccc3cc12`, the growth inhibition is 57%.

Regarding `NCC(O)CSCc1ccc(Cl)cc1` (configuration not stated), the growth inhibition is 34%.

As for `CN(C)/N=N/c1nc[nH]c1C(N)=O`, the growth inhibition is 98% (active).

With `COc1ccc(/C(=N/O)c2ccccc2C2=Nc3ccccc3C(NCc3ccccc3)O2)cc1C` (configuration not stated), the growth inhibition is 96% (active).

As to `CCCC(=O)OC(OC(=O)CCC)c1ccc([N+](=O)[O-])o1`, the growth inhibition is 26%.

In the case of `O=C(/C(=C/c1ccccc1)CBr)c1ccccc1`, the growth inhibition is 99% (active).

Regarding `Cc1cccc(N2CCN(C(=O)/C(=C/c3ccccc3)NC(=O)c3ccccc3)CC2)c1`, the growth inhibition was 35%.

Take `c1cc(Nc2ccc3c(c2)OCO3)c2cc(C3CCCCC3)ccc2n1`: the growth inhibition is 78% (active).

For `Cc1ccc2nc(N/N=C/c3ccc(C)s3)cc(C)c2c1`, the growth inhibition was 98% (active).

As to `COc1cc(NCCCCCNC(C)C)c2ncccc2c1Cl`, the growth inhibition is 24%.

For the compound `COc1ccc2cc(CN3CCC(C4CCN(Cc5ccc6cc(OC)ccc6c5)CC4)CC3)ccc2c1`, the growth inhibition is 97% (active).

For `CC(=O)O/N=C/c1c2ccccc2cc2ccccc12`, the growth inhibition was 78% (active).

With `CC[C@@]1(OC(=O)CN(C)C)C(=O)OCc2c1cc1n(c2=O)Cc2cc3ccccc3nc2-1`, the growth inhibition is 95% (active).

Take `CC1(C)CC(=O)C(C(CC(c2ccccc2)c2cc3c(cc2O)OCO3)C2=C(O)CC(C)(C)CC2=O)=C(O)C1` (configuration not stated): the growth inhibition is 78% (active).

As to `CCCCCCC(CCl)c1sc(-c2csc(CCNC(=O)OC(C)(C)C)n2)nc1C(=O)OC` (configuration not stated), the growth inhibition is 97% (active).

Regarding `CCOC(=O)C1=C(C)NC(C)=C(C(=O)OCC)C1c1cccc([N+](=O)[O-])c1`, the growth inhibition was 88% (active).

`Cc1ccc2c(/C=C/c3ccc(N(C)C)cc3)ccnc2c1C`: the growth inhibition is 77% (active).

With `O=C1C(Br)=CC(Br)(Br)C=C1Br`, the growth inhibition was 98% (active).
